An excerpt weighted towards active compounds, which were near 0.74% of everything screened.
C-LANA FP = blocks KSHV LANA C-terminal domain binding to DNA | MBP-C-LANA/FAM-LBS DNA binding, fluorescence polarization | inhibition, % at 9 µM | AID 504423 | 340,000 compounds, 0.078% hits;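 active means highest replicate inhibition at or above 60% at 9 µM, even if other replicates fall short; inactive means all replicates below 60% inhibition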;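 further: 0% = neutral control wells and 100% = 4 µM acridine orange control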
cardiac RTF act = increases calcium sensitivity of human cardiac regulated thin filaments; IANBD-labeled TnC RTF fluorescence at EC20 calcium; 0% EC20 calcium, 100% full calcium; activation, % at 7.2 µM; 340,000 compounds, 0.24% hits;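 active means activation above the mean over all tested compounds plus 3 SD, cut at about 30% in these data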;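 further: rise in fluorescence read as greater calcium sensitivity of cardiac thin filaments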
RTF Ca sens inh = cardiac RTF calcium desensitization | P19429+P45379 | IANBD-labeled cardiac RTF, Ca2+ fluorescence | inhibition, % at 7.15 µM | 340,000 compounds, 0.12% hits | AID 493244;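 active means inhibition above the mean inhibition of all tested compounds plus 3 SD, cut at about 17% in these data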;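 further: assay run at fixed EC70 calcium of 1.6 mM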
eLon inh = E. coli protease La inhibition; P0A9M0; purified E. coli Lon protease, fluorescence polarization; inhibition, % at 7.94 µM; 360,000 compounds, 0.42% hits; in the data active means inhibition above about 13%, passing the limit was not always enough;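 further: 0% = enzyme with probe and DMSO and 100% = no enzyme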
Target sequence (P0A9M0 whole entry, looked up): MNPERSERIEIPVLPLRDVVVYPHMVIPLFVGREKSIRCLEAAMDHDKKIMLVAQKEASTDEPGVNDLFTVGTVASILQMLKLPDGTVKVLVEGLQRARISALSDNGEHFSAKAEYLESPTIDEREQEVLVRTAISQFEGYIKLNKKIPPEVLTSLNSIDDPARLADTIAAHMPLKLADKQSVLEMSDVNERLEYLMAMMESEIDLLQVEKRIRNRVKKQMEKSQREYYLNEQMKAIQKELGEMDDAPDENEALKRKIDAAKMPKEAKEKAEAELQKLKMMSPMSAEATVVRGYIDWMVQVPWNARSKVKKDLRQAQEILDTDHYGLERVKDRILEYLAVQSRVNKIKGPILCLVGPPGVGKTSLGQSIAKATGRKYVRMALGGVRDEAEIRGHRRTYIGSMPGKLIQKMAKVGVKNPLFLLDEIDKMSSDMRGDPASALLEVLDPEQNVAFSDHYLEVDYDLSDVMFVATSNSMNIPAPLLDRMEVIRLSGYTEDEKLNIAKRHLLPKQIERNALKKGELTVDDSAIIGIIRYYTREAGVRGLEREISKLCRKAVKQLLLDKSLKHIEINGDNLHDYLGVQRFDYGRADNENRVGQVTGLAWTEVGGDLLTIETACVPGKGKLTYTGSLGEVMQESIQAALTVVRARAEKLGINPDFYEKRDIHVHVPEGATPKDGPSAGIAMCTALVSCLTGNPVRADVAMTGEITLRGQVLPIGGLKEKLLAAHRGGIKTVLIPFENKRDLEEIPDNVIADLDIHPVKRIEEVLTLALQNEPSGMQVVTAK
Keap1-Nrf2 PPI = Keap1-Nrf2 (human) interaction inhibition; Q14145; Keap1 Kelch-Nrf2 peptide fluorescence polarization, 1536-well; inhibition, % at 9.4 µM; 340,000 compounds, 0.15% hits; AID 504523; in the data active means inhibition above about 12%;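 further: human Keap1 Kelch domain with fluorescein labeled Nrf2 9mer peptide probe; 0% = neutral control wells and 100% = peptide positive control; higher means more block of Keap1 binding to Nrf2 peptide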
eLon confirm = confirmation of E. coli Lon protease inhibitors. shares compounds with eLon inh. purified E. coli Lon, fluorescence polarization. inhibition, % at 7.94 µM. 1,400 compounds, 31% hits. AID 602230; in the data active means inhibition above about 16%;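 further: 0% = enzyme with probe and DMSO and 100% = no enzyme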
An asterisk follows results filed as active; / = no result given; + = active, no number.

SMILES	C-LANA FP	cardiac RTF act	RTF Ca sens inh	eLon inh	Keap1-Nrf2 PPI	eLon confirm
Clc1ccc2nc(-c3ccccc3)c(Cc3ccsc3)n2c1	/	/	/	18*	/	12
Cc1c2cc(O)c(=O)cc-2oc2cc(O)c(O)cc12	164*	109*	-20	48*	121*	196*
COc1ccc(-n2c(=O)/c(=C\c3cccs3)s/c2=C(/C#N)C(=O)NCCN2CCOCC2)cc1	3	2	-7	-88	-7	/
Cc1ccc(C(C)C)c(OCC(=O)NN=C2CCCC(=O)C2)c1	2	-2	-2	43*	2	-29
COc1ccc(CCNC(=O)C(C)SCc2ccccc2)cc1 (configuration not stated)	-2	5	-12	19*	-3	-5
c1cc(CNc2ccc3c(c2)OCO3)ccn1	17	6	-27	27*	8	34*
NC(=O)C1CCN(c2ccc3c(c2)S(=O)(=O)c2ccccc2C3=O)CC1	5	19	-9	-58	0	/
Nc1ccc2nc3c(=O)n(CCc4ccccc4)c(=O)[nH]c3nc2c1	/	/	/	191*	/	132*
COc1c(Br)cc(/C=N/n2c(-c3ccccc3)n[nH]c2=S)c(O)c1Br	3	-10	5	19*	-3	-11
CCCCNC(=O)C[C@@H]1C[C@@]2(C(=O)OCC)CCC=C2N(CCC2=CCCCC2)C1=O	/	/	/	-9	/	/
CC1CCc2nc(NC(=O)C3COc4ccccc4O3)sc2C1 (configuration not stated)	2	2	-4	34*	-6	0
Cc1nc(CC(=O)N2CCN(c3cccc(C)c3C)CC2)cs1	2	4	-7	24*	1	2
Nc1ccc(C(=O)O)cc1[N+](=O)[O-]	2	3	-4	-7	-4	/
CCN(CC)CCCNc1ccc2ncn3c4ccc(O)cc4c(=O)c1c23	147*	292*	-340	+	108*	+
COc1ccc(NC(=O)CSc2nnnn2C2CCCC2)cc1S(=O)(=O)N1CCOCC1	/	/	/	-2	/	/
C/C(=C\C(=O)c1cccnc1)Nc1ccc(O)cc1	0	-2	-8	22*	0	8
CCc1nc2ccc(C(=O)NCCc3ccc(OC)c(OC)c3)cc2nc1CC	1	-4	-3	0	-4	/
COc1ccc2[nH]c(C)c(CCN(Cc3cccs3)C(=S)Nc3ccc(F)cc3)c2c1	26	29	-47	17	8	/
CC(C)C[C@H]1CN(CCCC[C@H]2CNC(=O)C(=O)N2Cc2ccccc2)C(=O)C(=O)N1CCC1CCCCC1	/	/	/	3	/	/
O=[n+]1c2c(n([O-])c3cc(F)ccc31)CCCC2	1	-1	-1	-4	-3	/
CCCCNC(=O)C1(C)CCCCN1C(=O)c1oc2ccccc2c1C (configuration not stated)	/	/	/	-1	/	/
COc1ccc2nc(CCN(C)C(=O)C3CCC(=O)N(Cc4cccc(F)c4)C3)[nH]c2c1 (configuration not stated)	0	-4	-7	-1	4	/
COC(=O)c1ccc2nc(-c3ccc(OC)c(OC)c3)c(Cc3cccc(F)c3)n2c1	/	/	/	-3	/	/
COC(=O)CN(c1ccc2c(c1)OCO2)S(C)(=O)=O	-2	4	-7	17*	-7	7
CCNC(=O)C1(C)CCCN(C(=O)c2ccc(F)c(C)c2)C1 (configuration not stated)	/	/	/	3	/	/
SMILES	C-LANA FP	cardiac RTF act	RTF Ca sens inh	eLon inh	Keap1-Nrf2 PPI	eLon confirm
Cc1nnc(SCC(=O)Nc2sccc2C#N)s1	1	-3	-6	-6	-4	/
O=C(Nc1ccccn1)C(c1ccccc1)c1ccccc1	/	/	/	9	/	/
CSCCC(NC(=O)c1ccc(Cl)cc1)C(=O)OCC(=O)Nc1ccc(C#N)cc1 (configuration not stated)	1	-4	9	35*	1	1
O=C1c2ccccc2C(=O)c2c(O)c(O)cc(O)c21	11	3	-4	+	7	+
CCc1ccc(NC(=O)c2cccc(NC3=NC4CS(=O)(=O)CC4S3)c2)cc1 (configuration not stated)	-2	-2	-3	24*	0	0
O=C(Cc1coc2cc(O)ccc12)N1CCN(S(=O)(=O)c2ccc(Br)cc2)CC1	0	-3	-4	-6	2	/
Cc1cccc(C)c1OCc1cc(C(=O)N2CCC(c3ccccc3)CC2)no1	-2	0	2	21*	-2	17*
COc1ccc(N2CCN(C(=O)CN3C(=O)c4ccccc4S3(=O)=O)CC2)cc1	0	8	3	20*	-6	-8
COc1ccc(C(=O)OCC(=O)Nc2ccc(F)c(F)c2)cc1OC	-2	-7	-25	14*	-1	-4
Cc1cc(Br)cn2c(Cc3ccsc3)c(C3CCCCC3)nc12	/	/	/	50*	/	53*
CCn1c(SCC(=O)Nc2cc(C)on2)nnc1-c1ccco1	1	11	2	2	-7	/
O=C(NC1CCCCC1)C1c2ccccc2OCC(=O)N1CCc1c[nH]c2ccccc12 (configuration not stated)	/	/	/	11	/	/
O=C1C=C(N2CCOCC2)c2cccc3cccc1c23	/	/	/	183*	/	6
CC(=O)NC(CC(C)C)C(=O)O (configuration not stated)	0	1	1	-5	-2	/
CCC(C(=O)NC1CCCC1)N(Cc1ccco1)C(=O)CNS(=O)(=O)c1ccccc1 (configuration not stated)	-2	-3	-10	17*	-1	8
CCCc1ccc2oc(C(=O)NCCc3cnn(C)c3)c(C)c2c1	1	-4	-3	19*	-4	-3
COc1ccc(C(=O)N2CCCC2)cc1	-2	0	-9	-5	-1	/
COc1cccc(/C(O)=C/c2nc3ccc(C(=O)NCCc4cccc(C)c4)cc3[nH]c2=O)c1	2	20	-27	-28	-7	/
COc1ccc(NC(=O)C2(C)Cc3c(-c4cccc(C(F)(F)F)c4)ccnc3O2)cc1OC (configuration not stated)	/	/	/	1	/	/
Cn1c(=O)c(Nc2ccc(O)cc2)c2c3c(cccc31)C(=O)c1ccccc1-2	-1	50*	-56	+	5	121*
NC(=S)N/N=C/c1coc2ccc(Cl)cc2c1=O	1	3	4	13*	-4	24*
CCN(CC)S(=O)(=O)c1ccc(N2CCOCC2)c(NC(=O)c2cc3ccccc3o2)c1	/	/	/	30*	/	-2
Cc1ccc(C(=O)Nn2c(O)c(C=C3N=c4ccccc4=N3)sc2=S)cc1	1	-1	-2	26*	1	33*
